This passage reports growth results from PubChem BioAssay (NCI).

Structures are written as SMILES. The panel holds about 83,000 compounds, 20% with a hit somewhere; the sample as a whole holds those more often.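 96-well plates, one dose, 48 hours. Percent growth reported; active if below 10.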 Values without a mark were called inactive. Activity calls are given as the source filed them.

The assay relates to MALME-3M melanoma. Description: NCI-60 one-dose screen, 48 h (100 = growth as untreated, 0 = no growth, -100 = all killed). The settings on record: 10 µM.
`Cc1ccc(-c2nc3ccc(C(=O)N=Nc4c(O)[nH]c5ccc(Br)cc45)cc3[nH]2)cc1`: the growth was 90.5%.
Next, `CCCCCc1ccc(S(=O)(=O)Nc2cc(-c3csc(N(C)C(C)=O)n3)ccc2N2CCN(C)CC2)cc1`: -57.1% (active).
Next, `Cc1ccc(NC(=O)NCn2c(=O)[nH]c3ccccc3c2=O)cc1`: 79.3%; `Cc1ccc(C(=O)NCCCNc2nc(Nc3ccc(N4CCN(C)CC4)cc3)nc3ccsc23)cc1`: -94.8% (active).
The value for `CNC(=O)c1cccc(N2CCc3c2ccc(NC(=O)Nc2ccc(N4CCN(C)CC4)c(C(F)(F)F)c2)c3F)c1` was -96.3% (active); that for `COC1CC(Cn2cc(COc3ccc4ccc(=O)oc4c3)nn2)C(OCc2ccccc2)C(OCc2ccccc2)C1OCc1ccccc1` (stereo not drawn) was 106%.
For the compound `Cc1ccc(NC(=O)c2ccc(-n3c(=O)[nH]c4ccccc4c3=O)cc2)cc1`, the growth is 84.8%.
Regarding `O=C(Cn1cc(CSc2nnc3oc4ccccc4n23)nn1)Nc1ccc(Br)cc1`, the growth is 87.8%.
Take `NC(=Nc1ccc(OCCCCCCCCn2ccnn2)cc1)c1ccccc1`: the growth is 45.1%.
Next, `C=C(C)[C@@H]1CC[C@]2(C)[C@H](CC=C3[C@@H]4CC(C)(C)CC[C@]4(C(=O)N4CCOCC4)CC[C@]32C)[C@@]1(C)CCCN`: -93.8% (active).
Next, `CC(=C(c1ccc(OCCN2CCCCC2)cc1)c1ccc(OCCN2CCCCC2)cc1)c1ccccc1`: -99.9% (active).
As for `CN1CCN(c2ccc(Nc3nc(NCCCNC(=O)c4ccccc4)c4sccc4n3)cc2)CC1`, the growth was 46.1%.
For `COc1cccc(C(N)=Nc2ccc(OCCCCCCn3cncn3)cc2)c1`, the growth is 43.4%.
In the case of `O=C(CS(=O)(=O)c1oc(-c2ccc(Cl)cc2)nc1S(=O)(=O)c1ccccc1)N1CCCC1`, the growth is -99.2% (active).
The value for `CC1(C)CC[C@]2(C(=O)N3CCOCC3)CC[C@]3(C)C(=CC[C@@H]4[C@@]5(C)CC[C@H](NCO)C(C)(C)[C@@H]5CC[C@]43C)[C@H]2C1` was -96.6% (active).
The value for `CC(=O)NCC1=C(C)C=C2C(=O)[C@](C)(O)C3(CC3)C(C)=C21` was -96.3% (active).
As to `C#Cc1ccc(S(=O)(=O)Nc2cccc(-c3csc(NC(C)=O)n3)c2)cc1`, the growth was 78.7%.
Next, `C=C[C@H]1[C@H](O[C@@H]2OC(CO)[C@@H](O)[C@H](O)C2OC(=O)c2c(O)cc(O)cc2-c2cccc(O)c2)OC=C2C(=O)OCC[C@H]21` (stereo partly drawn): 92.6%; `O=C(c1ccc(-n2c(=O)[nH]c3ccccc3c2=O)cc1)N1CCOCC1`: 97.5%; `CCN(CC)CCOc1ccc(C(=C(C)c2ccccc2)c2ccc(OCCN(CC)CC)cc2)cc1`: -100% (active).
Next, `CNC(=O)c1cc(-c2ccc(NC(=O)Nc3ccc(C)cc3)cc2)nc2cccnc12`: 109%.
For `O=C(Cn1cc(CSc2nnc3oc4ccccc4n23)nn1)Nc1cccc(Cl)c1`, the growth is 72.8%.
With `CC1(C)CC[C@]2(C(=O)NCCCNCCCCNCCCN)CC[C@]3(C)C(=CC[C@@H]4[C@@]5(C)Cc6c([nH]c7ccccc67)C(C)(C)[C@@H]5CC[C@]43C)[C@H]2C1`, the growth is 85.3%.
On to `CCC(C)S(=O)(=O)c1oc(-c2ccc(C)cc2)nc1S(=O)(=O)c1ccccc1` (stereo not drawn), for which the growth was -96.4% (active).
For the compound `CC(=O)Nc1nc(-c2ccc(N3CCN(C)CC3)c(NS(=O)(=O)c3cccc4c(N(C)C)cccc34)c2)cs1`, the growth is -35.6% (active).
Next, `N[C@@H](CSSC[C@H](N)C(=O)Nc1ccc(OCC2CCCC2)cc1)C(=O)Nc1ccc(OCC2CCCC2)cc1`: -63.7% (active); `O=C(Nc1ccncc1)c1ccc(-n2c(=O)[nH]c3ccccc3c2=O)cc1`: 96.3%; `CN1CCN(c2ccc(Nc3nc(NCCCNC(=O)c4ccc(F)cc4)c4sccc4n3)cc2)CC1`: -72.3% (active).
For the compound `CC1(C)CC[C@]2(C(=O)O)CC[C@]3(C)C(=CC[C@@H]4[C@@]5(C)C/C(=C/c6ccncc6)[C@H](O)C(C)(C)[C@@H]5CC[C@]43C)[C@@H]2C1`, the growth was 73.1%.
The value for `Cc1cc2c(c(O)c1Br)-c1ncoc1C(=O)[C@]1(C)CC[C@H](C(C)C)[C@H]21` was 31%; that for `Cc1ccc(/C=C(\C#N)n2nnc3c(F)cccc32)cc1` was 34.7%.
Next, `Cc1cc(C)nc(SCC(=O)Nc2ccc(S(N)(=O)=O)cc2)n1`: 99.1%.
Next, `COc1ccc(-c2nc(S(=O)(=O)c3ccc(C)cc3)c(S(=O)(=O)CC(=O)N(C)Cc3ccccc3)o2)cc1`: 16.7%; `O=c1[nH][nH]c(Nc2ccccc2)c1N=Nc1ccc(F)cc1`: 116%.
As to `CN1CCN(c2ccc(Nc3nc(NCCCNC(=O)C4CCCCC4)c4sccc4n3)cc2)CC1`, the growth is -97.1% (active).
`COc1ccc(-c2nc(S(=O)(=O)c3ccccc3)c(S(C)(=O)=O)o2)cc1`: the growth is -92.7% (active).
Consider `c1ccc(C(=C(c2ccc(OCCN3CCCCC3)cc2)c2ccc(OCCN3CCCCC3)cc2)C2CCCC2)cc1`, for which the growth is -95.2% (active).
Next, `COc1ccc(C(C)=C(c2ccc(OCCCN(C)C)cc2)c2ccc(OCCCN(C)C)cc2)cc1`: -97% (active).
